Laboratory results: PubChem BioAssay (NCI)
This is part of a sample that, as a whole, favours compounds with a hit. Of some 83,000 tested, about 20% had one in any assay.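 In brief: 96-well plates, 48 h treatment, single concentration, percent growth endpoint.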 Activity calls are given as the source filed them. The calls were made as follows: active = growth percent below 10; inactive = the rest.

Legend:
Test in all cases: NCI-60 one-dose screen, 48 h (100 = growth as untreated, 0 = no growth, -100 = all killed)
Settings in all cases: 10 µM unless noted
[1] = system: DU-145 prostate
[2] = system: K-562 leukemia
[3] = system: MALME-3M melanoma
[4] = system: MDA-MB-231 breast
[5] = system: RXF 393 renal
[6] = system: SF-268 CNS
[7] = system: SF-295 CNS
[8] = system: SF-539 CNS
[9] = system: UACC-257 melanoma
[10] = system: M14 melanoma
[11] = system: HCT-15 colon
[12] = system: HT29 colon
[13] = system: SNB-75 CNS
[14] = system: U251 CNS
[15] = system: PC-3 prostate
[16] = system: SK-MEL-5 melanoma
[17] = system: UACC-62 melanoma
[18] = system: LOX IMVI melanoma
[19] = system: SK-MEL-28 melanoma

Measured: growth

CCN(CC)CCCNc1ccc(Nc2ccc(OC)cc2)cc1
inactive: [1] 90.7% | [2] 34.1% | [3] 104% | [4] 34.6% | [5] 90.5% | [6] 77.5% | [7] 120% | [8] 98.6% | [9] 87.4% | [10] 94.7% | [11] 105% | [12] 67.5% | [13] 80% | [14] 79.8% | [15] 55.3% | [16] 91.2% | [17] 95.8% | [18] 86.4% | [19] 101%

O=C(N/N=C/C=C/c1ccc([N+](=O)[O-])o1)c1cc2ccccc2cc1O
inactive: [7] 14.4% | [13] 43.4%
active: [1] -21.7% | [2] 4.52% | [3] -68% | [4] -15.9% | [5] -63.2% | [6] -20.3% | [8] -83.6% | [9] -56.3% | [10] -100% | [11] -12.3% | [12] -11.7% | [14] -16% | [15] 4.52% | [16] -100% | [17] -64.3% | [18] -79.5% | [19] -66.5%

Cn1cc2c(c1)-c1nc(Nc3ccccc3)ncc1CC2
inactive: [1] 56.5% | [2] 85.2% | [3] 95.3% | [4] 67.4% | [5] 62.4% | [6] 72.2% | [7] 84.3% | [8] 65.6% | [9] 89.7% | [10] 55% | [11] 45.9% | [12] 79.9% | [13] 75.7% | [14] 59.7% | [15] 58.5% | [16] 73.2% | [17] 51.1% | [18] 49.6% | [19] 99.9%

COc1ccc(CNC(=O)C(O)C(Cc2ccccc2)NC(=O)c2[nH]c3ccccc3c(=O)c2C)cc1OC (configuration not stated)
inactive: [1] 113% | [2] 102% | [3] 111% | [4] 103% | [5] 111% | [6] 102% | [7] 99.7% | [8] 107% | [9] 105% | [10] 106% | [11] 101% | [12] 100% | [13] 107% | [14] 101% | [15] 102% | [16] 103% | [17] 103% | [18] 104% | [19] 109%

NS(=O)(=O)c1ccc(-n2nc(C(=O)N/N=C\c3ccc(F)cc3)cc2-c2ccc(Cl)cc2)cc1
inactive: [1] 104% | [2] 87.9% | [3] 89.9% | [4] 74% | [5] 89.5% | [6] 88.3% | [7] 97% | [8] 88.1% | [9] 101% | [11] 98.4% | [12] 118% | [13] 57.1% | [14] 93.3% | [15] 81.9% | [16] 93.5% | [17] 81.8% | [18] 90.9% | [19] 98.8%
active: [10] -85.9%

COc1cc(N=Nc2cc(Cc3ccc(N(C)C)cc3)c(N)cc2N(C)C)c2ncccc2c1
active: [1] -48.7% | [2] -36.8% | [3] -17.6% | [4] -45.1% | [5] -79.7% | [8] -85.8% | [9] -33% | [10] -15.7% | [11] -13.2% | [12] -65.4% | [14] -54.8% | [15] 3.89% | [16] -13.8% | [17] -34% | [18] -83.2%
inactive: [6] 17.3% | [7] 11.8% | [13] 28.1% | [19] 15.7%

CC1=C([Se]CC(OC(=O)CC[Se]c2ccccc2)C(=O)NCCCCCC(=O)OCc2ccccc2)C(=O)c2ccccc2C1=O (configuration not stated)
active: [3] -31.3% | [6] 4.54% | [7] -7.86% | [10] -36.8% | [16] -24.9%
inactive: [1] 22.1% | [2] 39.5% | [4] 32.3% | [5] 35% | [8] 15.3% | [9] 35.9% | [11] 50.1% | [12] 41.2% | [13] 56.2% | [14] 12.7% | [15] 30.7% | [17] 41.6% | [18] 10.3% | [19] 21.7%

CCOC(=O)c1c(/C=C/C(=O)O)nc2ccccc2c1/C=C/c1ccccc1
inactive: [1] 14.2% | [2] 23.9% | [3] 51.4% | [4] 57.5% | [5] 11.3% | [6] 40.7% | [7] 73.6% | [8] 19.8% | [9] 49.6% | [10] 63% | [11] 23.9% | [12] 49.9% | [13] 15% | [14] 51.2% | [15] 53.5% | [16] 53.7% | [17] 45.5% | [18] 28.1% | [19] 45.8%

COc1ccc2c(c1)O/C(=C/c1ccc(OCC(=O)c3ccccc3)cc1)C2=O
inactive: [1] 118% | [2] 80.7% | [3] 96.3% | [4] 84.4% | [5] 109% | [6] 117% | [7] 137% | [8] 107% | [9] 125% | [10] 99.3% | [11] 111% | [12] 110% | [13] 120% | [14] 108% | [15] 96.2% | [16] 125% | [17] 96.3% | [18] 108% | [19] 132%

CC(C)(C)OC(=O)Nc1ccc2c(c1)C(NC(=O)Nc1cccc(C#N)c1)CC(C)(C)O2 (configuration not stated)
inactive: [1] 71.6% | [2] 23.3% | [3] 39% | [4] 68.8% | [5] 72.4% | [6] 53.4% | [7] 31.9% | [8] 66.8% | [9] 27.2% | [10] 47.5% | [11] 34.2% | [12] 55% | [13] 71.8% | [14] 32.7% | [15] 30.5% | [17] 34.6% | [18] 26.9% | [19] 74.7%
active: [16] -5.57%

COc1cc(C2CC(c3ccc(Nc4ccnc5cc(Cl)ccc45)cc3)=NN2C=O)cc(OC)c1OC (configuration not stated)
inactive: [1] 66.4% | [2] 26% | [3] 25.2% | [4] 85.8% | [5] 83.6% | [6] 90.1% | [7] 75.2% | [8] 73.2% | [9] 60.1% | [10] 75.1% | [11] 48.8% | [13] 75.7% | [14] 44.6% | [16] 37.3% | [19] 22.4%
active: [12] -37.3% | [18] 0.138%

CCC(CO)Nc1nc2ccc(Cl)cc2c2ccccc12 (configuration not stated)
active: [5] 4.53%
inactive: [1] 84.9% | [2] 38.2% | [3] 85.8% | [4] 55.7% | [6] 70.7% | [7] 74.8% | [8] 55.8% | [9] 97.5% | [10] 84.8% | [11] 57.1% | [12] 30.1% | [13] 18.8% | [14] 51.3% | [15] 59.5% | [16] 68.4% | [17] 60.4% | [18] 67.2% | [19] 90.8%

Cc1ccc(-c2c(-c3ccccc3)c(=O)oc3ccc(C)cc23)cc1
inactive: [1] 116% | [2] 76% | [3] 92.9% | [4] 91% | [5] 107% | [6] 91.8% | [7] 104% | [8] 109% | [9] 86.8% | [10] 102% | [11] 52.1% | [12] 101% | [13] 86.3% | [14] 83.1% | [15] 56.4% | [16] 90.9% | [18] 96.2% | [19] 110%

N#CC1=C(c2ccc(Br)cc2)NC(SCC(=O)c2ccc(Br)cc2)NC1=O (configuration not stated)
inactive: [1] 108% | [2] 91.1% | [3] 105% | [4] 105% | [5] 108% | [6] 98.9% | [7] 101% | [8] 96.2% | [9] 103% | [10] 100% | [11] 103% | [12] 105% | [13] 98.7% | [14] 108% | [15] 92.4% | [16] 110% | [17] 109% | [18] 106% | [19] 111%

C(=N\Nc1ncc(-c2cc3cc4c(cc3o2)OCO4)s1)/c1ccco1
active: [8] 7% | [18] -48.8%
inactive: [1] 12.4% | [2] 21.7% | [3] 25% | [4] 42.4% | [5] 17.1% | [6] 39.2% | [7] 84.8% | [9] 80.1% | [10] 52.5% | [11] 18.4% | [12] 36.9% | [13] 51.2% | [14] 37% | [15] 33.6% | [16] 87.4% | [17] 88.8% | [19] 81%

NC(N)=Nc1nc2ccccc2n2c1nc1ccccc12
inactive: [1] 33.3% | [2] 17.9% | [3] 35.6% | [4] 53.2% | [5] 35% | [6] 28.5% | [7] 24.2% | [8] 50.3% | [9] 60.3% | [10] 42.6% | [11] 25.9% | [12] 18.2% | [13] 43.7% | [14] 27.8% | [15] 48.5% | [16] 58.6% | [17] 40.7% | [18] 20.6% | [19] 82.3%

Nc1ccc2c(c1)c(N)nn2C(=O)Nc1ccc(Cc2ccccc2)cc1
active: [2] -5.66% | [17] 7.09%
inactive: [1] 79.3% | [3] 75.3% | [4] 60.6% | [5] 99.8% | [6] 83.9% | [7] 48% | [8] 73.6% | [9] 79.1% | [10] 46.8% | [11] 44.5% | [12] 76.8% | [13] 126% | [14] 59.9% | [16] 71.7% | [18] 40.3% | [19] 115%

COc1ccc(NC(=O)CSc2nc(C)c(C(C)=O)n2-c2ccc(Cl)cc2)cc1
inactive: [1] 116% | [2] 109% | [3] 96% | [4] 59.7% | [5] 94.5% | [6] 102% | [7] 93.3% | [8] 96.2% | [9] 101% | [10] 97% | [11] 78.4% | [12] 84.2% | [13] 84.7% | [14] 105% | [16] 93.7% | [17] 70.2% | [18] 91% | [19] 91.7%
